In the supplement of paper PMC10849652:
Targets with a hit are over-represented here; the source holds about 7,900 in all. About 0.6% of all pairs of compound and target were hits. A number with no mark means an inactive call.

What was measured:
Assay in all cases: log2 fold change, soluble protein after heating vs DMSO (PISA); higher = thermal stabilisation; K562 cells, 10 uM, 30 min; active = over 0.2 and 3.5 SD of the protein, either way, in both replicates (recomputed)
saracatinib = compound: CN1CCN(CCOc2cc(OC3CCOCC3)c3c(Nc4c(Cl)ccc5c4OCO5)ncnc3c2)CC1 [saracatinib]
Method in brief: (§1)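 Values are thermal stability changes relative to control samples and are taken from duplicates. They are stated as log2 fold changes. Before quantification by TMTpro 16plex LC-MS/MS with equalised channel sums, K562 cells at 2×10^6 cells/mL were treated with 10 μM compound for 30 min, heated in aliquots for 3 min across 48°C-58°C, pooled, extracted in PBS with 0.5% NP-40 at 4°C, and centrifuged at 21,000xg for 90 min to give the soluble supernatant.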

sotrastaurin = compound: CN1CCN(c2nc(C3=C(c4c[nH]c5ccccc45)C(=O)NC3=O)c3ccccc3n2)CC1 [sotrastaurin]
Method in brief: as §1

alvocidib = compound: CN1CC[C@H](c2c(O)cc(O)c3c(=O)cc(-c4ccccc4Cl)oc23)[C@H](O)C1 [alvocidib]
Method in brief: as §1

Tubastatin A = compound: CN1CCc2c(c3ccccc3n2Cc2ccc(C(=O)NO)cc2)C1 [Tubastatin A]
Method in brief: as §1

[1] = compound: CNC(=O)C1=CC=CC=C1NC2=NC(=NC=C2Cl)NC3=C(C=C(C=C3)N4CCOCC4)OC
Method in brief: as §1

defactinib = compound: CNC(=O)c1ccc(Nc2ncc(C(F)(F)F)c(NCc3nccnc3N(C)S(C)(=O)=O)n2)cc1 [defactinib]
Method in brief: as §1

rucaparib = compound: CNCc1ccc(-c2[nH]c3cc(F)cc4c3c2CCNC4=O)cc1 [rucaparib]
Method in brief: as §1

[2] = compound: CNc1nc(-c2ccc3c(N)n[nH]c3c2)cc(N2C[C@@H](C(=O)NC3CCCCC3)CC[C@H]2C)n1
Method in brief: as §1

encorafenib = compound: COC(=O)N[C@@H](C)CNc1nccc(-c2cn(C(C)C)nc2-c2cc(Cl)cc(NS(C)(=O)=O)c2F)n1 [encorafenib]
Method in brief: as §1

[3] = compound: COC(=O)[C@H](CCSC)NC(=O)C1=C(C=C(C=C1)NC[C@H](CS)N)C2=CC=CC=C2
Method in brief: as §1

[4] = compound: COC1=CC=C(C=C1)CN2C=CC3=C2C=C(C=C3)C(=O)NO
Method in brief: as §1

filanesib = compound: CON(C)C(=O)N1N=C(c2cc(F)ccc2F)S[C@@]1(CCCN)c1ccccc1 [filanesib]
Method in brief: as §1

zotarolimus = compound: CO[C@H]1C[C@@H]2CC[C@@H](C)[C@@](O)(O2)C(=O)C(=O)N2CCCC[C@H]2C(=O)O[C@H]([C@H](C)C[C@@H]2CC[C@H](n3cnnn3)[C@H](OC)C2)CC(=O)[C@H](C)/C=C(\C)[C@@H](O)[C@@H](OC)C(=O)[C@H](C)C[C@H](C)/C=C/C=C/C=C/1C [zotarolimus]
Method in brief: as §1

idasanutlin = compound: COc1cc(C(=O)O)ccc1NC(=O)[C@@H]1N[C@@H](CC(C)(C)C)[C@](C#N)(c2ccc(Cl)cc2F)[C@H]1c1cccc(Cl)c1F [idasanutlin]
Method in brief: as §1

alisertib = compound: COc1cc(Nc2ncc3c(n2)-c2ccc(Cl)cc2C(c2c(F)cccc2OC)=NC3)ccc1C(=O)O [alisertib]
Method in brief: as §1

[5] = compound: COc1cc2nc(-c3cc(F)ccc3O)nc(N[C@@H]3CNC[C@H]3C(C)(C)O)c2cc1OC
Method in brief: as §1

gefitinib = compound: COc1cc2ncnc(Nc3ccc(F)c(Cl)c3)c2cc1OCCCN1CCOCC1 [gefitinib]
Method in brief: as §1

[6] = compound: COc1cccc2cc(-c3nc([C@H]4CC[C@H](C(=O)O)CC4)n4ncnc(N)c34)[nH]c12
Method in brief: as §1

lapatinib = compound: CS(=O)(=O)CCNCc1ccc(-c2ccc3ncnc(Nc4ccc(OCc5cccc(F)c5)c(Cl)c4)c3c2)o1 [lapatinib]
Method in brief: as §1

pictilisib = compound: CS(=O)(=O)N1CCN(Cc2cc3nc(-c4cccc5[nH]ncc45)nc(N4CCOCC4)c3s2)CC1 [pictilisib]
Method in brief: as §1

UniProt Q9Y6D6, sequence (Q9Y6D6 whole entry, looked up): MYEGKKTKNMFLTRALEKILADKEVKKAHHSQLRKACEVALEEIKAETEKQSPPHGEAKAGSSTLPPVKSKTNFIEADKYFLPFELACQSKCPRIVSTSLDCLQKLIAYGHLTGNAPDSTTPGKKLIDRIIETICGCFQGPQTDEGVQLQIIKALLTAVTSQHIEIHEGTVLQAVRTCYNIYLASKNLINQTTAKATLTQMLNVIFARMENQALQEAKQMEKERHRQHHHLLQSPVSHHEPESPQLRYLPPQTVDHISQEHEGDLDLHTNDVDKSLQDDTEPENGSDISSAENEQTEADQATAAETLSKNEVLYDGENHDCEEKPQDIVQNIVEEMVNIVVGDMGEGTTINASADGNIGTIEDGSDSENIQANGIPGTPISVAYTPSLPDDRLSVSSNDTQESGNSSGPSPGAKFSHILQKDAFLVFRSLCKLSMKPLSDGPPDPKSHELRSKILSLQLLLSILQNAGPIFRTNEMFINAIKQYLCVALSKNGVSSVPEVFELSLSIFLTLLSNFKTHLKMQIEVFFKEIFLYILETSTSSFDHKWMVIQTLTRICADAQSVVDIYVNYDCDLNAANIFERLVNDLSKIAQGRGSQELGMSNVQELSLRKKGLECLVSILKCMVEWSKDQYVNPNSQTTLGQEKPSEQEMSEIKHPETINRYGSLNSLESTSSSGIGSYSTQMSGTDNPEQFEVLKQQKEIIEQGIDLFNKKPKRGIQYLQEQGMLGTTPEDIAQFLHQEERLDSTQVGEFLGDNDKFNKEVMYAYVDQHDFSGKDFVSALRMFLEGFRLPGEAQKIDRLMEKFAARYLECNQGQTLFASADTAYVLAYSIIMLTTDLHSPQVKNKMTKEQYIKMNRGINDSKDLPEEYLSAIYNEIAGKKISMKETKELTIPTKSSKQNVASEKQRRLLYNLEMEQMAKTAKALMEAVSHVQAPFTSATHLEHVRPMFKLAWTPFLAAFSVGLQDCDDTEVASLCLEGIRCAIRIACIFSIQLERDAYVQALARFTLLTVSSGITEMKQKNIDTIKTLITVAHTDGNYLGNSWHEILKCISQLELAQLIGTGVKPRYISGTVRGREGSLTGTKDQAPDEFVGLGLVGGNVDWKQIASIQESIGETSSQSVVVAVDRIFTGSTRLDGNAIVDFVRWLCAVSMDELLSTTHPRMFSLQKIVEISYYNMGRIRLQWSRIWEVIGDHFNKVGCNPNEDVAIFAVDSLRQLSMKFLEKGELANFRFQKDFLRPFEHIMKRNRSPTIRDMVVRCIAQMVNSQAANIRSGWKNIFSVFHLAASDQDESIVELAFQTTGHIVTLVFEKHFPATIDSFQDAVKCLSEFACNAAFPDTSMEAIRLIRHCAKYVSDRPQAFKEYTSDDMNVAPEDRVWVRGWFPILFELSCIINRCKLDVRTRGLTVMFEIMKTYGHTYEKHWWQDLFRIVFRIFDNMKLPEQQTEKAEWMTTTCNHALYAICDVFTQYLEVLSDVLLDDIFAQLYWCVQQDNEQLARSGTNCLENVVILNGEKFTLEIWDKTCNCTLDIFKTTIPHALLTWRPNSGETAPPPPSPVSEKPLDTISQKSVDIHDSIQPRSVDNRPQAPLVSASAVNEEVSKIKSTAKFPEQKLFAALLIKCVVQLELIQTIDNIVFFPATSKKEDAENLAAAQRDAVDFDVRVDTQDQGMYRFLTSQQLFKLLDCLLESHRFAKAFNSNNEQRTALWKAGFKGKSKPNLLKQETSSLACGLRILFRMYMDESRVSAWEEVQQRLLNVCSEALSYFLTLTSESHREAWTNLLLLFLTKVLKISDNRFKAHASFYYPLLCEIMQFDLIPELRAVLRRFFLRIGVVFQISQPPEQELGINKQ
UniProt Q9NP58, sequence (Q9NP58 whole entry, looked up): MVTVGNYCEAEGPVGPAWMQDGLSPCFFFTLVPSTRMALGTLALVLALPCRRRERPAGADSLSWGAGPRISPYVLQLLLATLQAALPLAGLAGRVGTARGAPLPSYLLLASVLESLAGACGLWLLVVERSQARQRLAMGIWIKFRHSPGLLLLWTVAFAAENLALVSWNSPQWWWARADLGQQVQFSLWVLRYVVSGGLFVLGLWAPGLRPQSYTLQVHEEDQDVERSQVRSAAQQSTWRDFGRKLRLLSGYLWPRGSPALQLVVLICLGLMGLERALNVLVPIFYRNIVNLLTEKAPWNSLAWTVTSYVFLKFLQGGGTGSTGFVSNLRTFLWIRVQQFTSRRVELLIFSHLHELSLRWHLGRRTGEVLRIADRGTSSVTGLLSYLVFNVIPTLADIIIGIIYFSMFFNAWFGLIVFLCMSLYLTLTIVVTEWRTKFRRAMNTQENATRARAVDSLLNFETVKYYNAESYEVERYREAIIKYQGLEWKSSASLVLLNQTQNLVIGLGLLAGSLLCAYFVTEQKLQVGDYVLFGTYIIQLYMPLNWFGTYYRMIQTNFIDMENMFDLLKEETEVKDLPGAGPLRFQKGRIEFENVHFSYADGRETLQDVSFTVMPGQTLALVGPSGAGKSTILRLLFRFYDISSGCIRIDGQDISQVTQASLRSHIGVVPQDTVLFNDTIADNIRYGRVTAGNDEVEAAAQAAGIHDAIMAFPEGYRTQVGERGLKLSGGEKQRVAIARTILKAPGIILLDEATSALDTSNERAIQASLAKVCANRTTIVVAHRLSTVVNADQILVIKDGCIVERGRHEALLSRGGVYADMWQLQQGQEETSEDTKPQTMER
UniProt P31939, sequence (P31939 whole entry, looked up): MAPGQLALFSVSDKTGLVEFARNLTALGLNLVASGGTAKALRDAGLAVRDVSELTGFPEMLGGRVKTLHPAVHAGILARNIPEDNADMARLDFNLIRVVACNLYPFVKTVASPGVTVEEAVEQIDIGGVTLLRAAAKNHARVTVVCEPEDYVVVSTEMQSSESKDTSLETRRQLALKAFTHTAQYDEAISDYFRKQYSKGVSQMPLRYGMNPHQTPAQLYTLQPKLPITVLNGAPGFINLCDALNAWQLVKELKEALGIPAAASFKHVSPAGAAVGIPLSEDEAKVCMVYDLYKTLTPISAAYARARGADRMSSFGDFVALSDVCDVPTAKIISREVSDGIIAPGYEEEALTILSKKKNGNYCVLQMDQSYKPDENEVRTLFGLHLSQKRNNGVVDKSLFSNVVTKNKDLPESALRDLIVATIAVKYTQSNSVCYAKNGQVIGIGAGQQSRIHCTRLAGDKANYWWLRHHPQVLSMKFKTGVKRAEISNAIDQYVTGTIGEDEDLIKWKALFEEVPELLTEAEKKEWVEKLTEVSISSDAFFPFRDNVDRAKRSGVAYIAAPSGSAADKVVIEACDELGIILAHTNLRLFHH
UniProt P11310, sequence (P11310 whole entry, looked up): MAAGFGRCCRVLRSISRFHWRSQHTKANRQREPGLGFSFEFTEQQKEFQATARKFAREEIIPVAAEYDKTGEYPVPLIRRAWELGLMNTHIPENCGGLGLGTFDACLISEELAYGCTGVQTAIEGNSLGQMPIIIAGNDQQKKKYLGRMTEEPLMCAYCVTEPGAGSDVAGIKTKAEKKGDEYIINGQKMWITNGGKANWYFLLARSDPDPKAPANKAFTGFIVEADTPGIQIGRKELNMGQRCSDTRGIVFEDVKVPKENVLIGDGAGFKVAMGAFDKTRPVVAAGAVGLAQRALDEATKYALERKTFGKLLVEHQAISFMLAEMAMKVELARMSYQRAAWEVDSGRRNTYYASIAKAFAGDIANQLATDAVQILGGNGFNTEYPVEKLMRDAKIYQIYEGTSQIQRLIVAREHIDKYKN
UniProt Q13733, sequence (Q13733 whole entry, looked up): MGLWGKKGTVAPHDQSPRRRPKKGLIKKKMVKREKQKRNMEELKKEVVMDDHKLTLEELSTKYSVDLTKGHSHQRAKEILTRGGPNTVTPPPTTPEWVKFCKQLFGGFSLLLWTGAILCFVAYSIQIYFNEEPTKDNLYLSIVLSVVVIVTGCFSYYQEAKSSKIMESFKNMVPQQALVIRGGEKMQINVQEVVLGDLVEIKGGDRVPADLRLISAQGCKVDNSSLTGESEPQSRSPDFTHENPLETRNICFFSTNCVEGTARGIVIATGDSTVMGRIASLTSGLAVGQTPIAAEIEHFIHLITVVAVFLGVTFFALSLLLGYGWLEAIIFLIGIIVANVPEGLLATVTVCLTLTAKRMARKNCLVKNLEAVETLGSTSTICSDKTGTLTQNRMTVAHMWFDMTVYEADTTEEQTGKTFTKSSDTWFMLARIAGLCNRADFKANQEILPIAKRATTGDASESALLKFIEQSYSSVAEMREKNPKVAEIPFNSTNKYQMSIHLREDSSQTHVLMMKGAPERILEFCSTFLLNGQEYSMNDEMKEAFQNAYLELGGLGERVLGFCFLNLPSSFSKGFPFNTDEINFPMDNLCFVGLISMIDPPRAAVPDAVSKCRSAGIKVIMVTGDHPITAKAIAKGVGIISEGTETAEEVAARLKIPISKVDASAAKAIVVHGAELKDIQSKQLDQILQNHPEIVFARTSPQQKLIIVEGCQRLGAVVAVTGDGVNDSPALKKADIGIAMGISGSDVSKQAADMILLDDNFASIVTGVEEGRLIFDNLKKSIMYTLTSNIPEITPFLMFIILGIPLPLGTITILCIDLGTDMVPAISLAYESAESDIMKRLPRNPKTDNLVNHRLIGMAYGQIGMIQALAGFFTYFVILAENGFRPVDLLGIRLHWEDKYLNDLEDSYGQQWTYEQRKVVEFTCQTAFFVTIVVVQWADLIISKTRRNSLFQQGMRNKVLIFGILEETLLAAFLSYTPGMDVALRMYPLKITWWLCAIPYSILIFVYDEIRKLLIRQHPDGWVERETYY
UniProt Q9UII2, sequence (Q9UII2 whole entry, looked up): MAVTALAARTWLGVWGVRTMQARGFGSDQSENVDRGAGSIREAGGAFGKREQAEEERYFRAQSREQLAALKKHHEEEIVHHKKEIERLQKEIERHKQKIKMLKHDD
UniProt Q9Y2Y0, sequence (Q9Y2Y0 whole entry, looked up): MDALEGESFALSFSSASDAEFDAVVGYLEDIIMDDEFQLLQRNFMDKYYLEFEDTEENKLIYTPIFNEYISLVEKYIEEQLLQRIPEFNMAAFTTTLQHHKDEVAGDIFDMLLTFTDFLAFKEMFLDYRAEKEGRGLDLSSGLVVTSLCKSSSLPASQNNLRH

Target | log2 fold change (saracatinib) | log2 fold change (sotrastaurin) | log2 fold change (alvocidib) | log2 fold change (Tubastatin A) | log2 fold change [1] | log2 fold change (defactinib) | log2 fold change (rucaparib) | log2 fold change [2] | log2 fold change (encorafenib) | log2 fold change [3] | log2 fold change [4] | log2 fold change (filanesib) | log2 fold change (zotarolimus) | log2 fold change (idasanutlin) | log2 fold change (alisertib) | log2 fold change [5] | log2 fold change (gefitinib) | log2 fold change [6] | log2 fold change (lapatinib) | log2 fold change (pictilisib)
ATIC (UniProt P31939) | -0.013 | -0.001 | -0.064 | 0.008 | 0.087 | -0.059 | -0.05 | 0.044 | -0.011 | -0.028 | 0.047 | -0.039 | 0.046 | -0.03 | -0.092 | -0.027 | 0.114 | -0.008 | -0.001 | -0.008
ACADM isoform 2 (UniProt P11310) | 0.031 | 0.274 (active) | -0.006 | -0.03 | 0.019 | -0.016 | -0.024 | 0.083 | -0.016 | 0.004 | 0.039 | -0.036 | 0.014 | -0.039 | -0.055 | 0.039 | 0.017 | 0.046 | 0.001 | 0.029
ATP1A4 (UniProt Q13733) | 0.066 | -0.088 | 0.015 | -0.017 | 0.151 | 0.033 | -0.076 | -0.108 | 0.021 | 0.118 | 0.042 | 0.006 | 0.006 | 0.063 | -0.083 | 0.003 | 0.057 | -0.024 | -0.01 | 0.016
ATRN (UniProt O75882) | 0.05 | -0.047 | -0.024 | 0.012 | -0.017 | -0.065 | 0.022 | 0.12 | -0.05 | 0.045 | -0.243 | -0.037 | 0 | -0.032 | 0.095 | -0.004 | 0.108 | 0.111 | 0.043 | 0.153
ABCC5 (UniProt O15440) | 0.107 | -0.028 | 0.007 | 0.002 | -0.02 | 0.019 | 0.116 | -0.003 | -0.039 | 0.026 | -0.026 | 0.001 | -0.02 | 0.017 | -0.026 | 0.053 | 0.089 | -0.05 | 0 | -0.037
ARFGEF1 (UniProt Q9Y6D6) | 0.037 | 0.039 | -0.055 | 0.013 | 0.094 | 0.007 | 0.011 | 0.059 | 0.048 | -0.038 | 0.043 | 0.014 | 0.111 | -0.092 | -0.075 | 0.246 (active) | 0.06 | 0.016 | 0.116 | 0.006
ARL2BP (UniProt Q9Y2Y0) | 0.093 | -0.047 | -0.021 | 0.082 | 0.002 | -0.153 | 0.055 | 0.147 | -0.12 | -0.055 | 0.287 | -0.061 | 0.062 | -0.012 | -0.074 | -0.049 | 0.028 | 0.02 | -0.025 | 0.098
ARHGAP1 (UniProt Q07960) | -0.015 | -0.03 | -0.057 | 0.044 | -0.032 | -0.046 | 0.005 | -0.019 | 0.001 | -0.014 | -0.016 | 0.084 | 0.038 | 0.004 | -0.011 | 0.152 | 0.005 | -0.036 | -0.035 | 0.024
ANK2 (UniProt Q01484) | 0.24 | 0.05 | -0.013 | -0.122 | 0.05 | -0.057 | -0.019 | -0.095 | -0.106 | -0.041 | -0.054 | -0.052 | -0.05 | 0.083 | -0.076 | -0.04 | -0.062 | 0.048 | -0.013 | 0.532 (active)
ASH2L (UniProt Q9UBL3) | 0.023 | -0.025 | -0.035 | 0.052 | 0.023 | -0.12 | 0.012 | -0.036 | 0.037 | -0.009 | 0.019 | 0.044 | 0.096 | 0.021 | -0.034 | 0.035 | 0.004 | -0.014 | -0.011 | 0.039
AFDN isoform 5 (UniProt P55196) | -0.034 | -0.032 | -0.095 | 0.025 | -0.043 | -0.115 | 0.023 | 0.035 | 0.077 | -0.033 | 0.131 | 0.014 | 0.013 | -0.06 | 0 | 0.034 | -0.017 | -0.009 | -0.026 | -0.009
ATP5IF1 (UniProt Q9UII2) | -0.111 | 0.111 | 0.013 | -0.039 | -0.014 | 0.046 | -0.011 | 0.011 | -0.063 | -0.244 (active) | -0.02 | -0.067 | 0.004 | 0.093 | -0.062 | 0.024 | 0.013 | 0.03 | -0.043 | -0.016
ABCB6 (UniProt Q9NP58) | 0.073 | 0.01 | -0.064 | -0.017 | -0.013 | -0.031 | -0.034 | 0.003 | 0.055 | -0.017 | -0.007 | -0.077 | 0.055 | -0.137 | -0.069 | 0.058 | -0.011 | 0.024 | -0.005 | 0.06
ALDH9A1 isoform 3 (UniProt P49189) | -0.019 | 0.01 | -0.007 | -0.024 | 0.05 | -0.024 | -0.054 | -0.009 | -0.016 | -0.005 | -0.006 | -0.04 | 0.001 | -0.006 | 0.017 | -0.01 | -0.028 | 0.041 | -0.007 | -0.002
ATR (UniProt Q13535) | -0.044 | -0.013 | -0.107 | 0.02 | 0.014 | -0.035 | 0.008 | 0.039 | 0.008 | -0.024 | -0.267 (active) | 0.019 | 0.057 | -0.067 | -0.05 | 0.031 | 0.019 | 0 | 0.039 | 0.112
AIFM2 (UniProt Q9BRQ8) | 0.017 | 0.08 | -0.02 | -0.026 | -0.016 | -0.029 | 0.011 | 0.003 | -0.017 | -0.01 | -0.019 | -0.025 | 0.097 | -0.017 | -0.078 | 0.023 | 0.096 | 0.061 | 0.135 | 0.121
